# Laboratory results reported in ChEMBL document CHEMBL1961873, “Compounds: GSK PKIS; Assays: Nanosyn kinase panel” (2012).
# What was measured:
# [1] = biological target: Dual specificity protein kinase CLK3 (Homo sapiens) (UniProt P49761); details: at 1 µM;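 also: each value is the mean inhibition of CLK3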
# [2] = biological target: Dual specificity tyrosine-phosphorylation-regulated kinase 1A (Homo sapiens) (UniProt Q13627); details: at 0.1 µM
# [3] = biological target: Dual specificity tyrosine-phosphorylation-regulated kinase 1A (Homo sapiens) (UniProt Q13627); details: at 1 µM
# [4] = biological target: Dual specificity tyrosine-phosphorylation-regulated kinase 1B (Homo sapiens) (UniProt Q9Y463); details: at 0.1 µM
# Dual specificity tyrosine-phosphorylation-regulated kinase 1B (Homo sapiens), sequence (Q9Y463 whole entry, looked up): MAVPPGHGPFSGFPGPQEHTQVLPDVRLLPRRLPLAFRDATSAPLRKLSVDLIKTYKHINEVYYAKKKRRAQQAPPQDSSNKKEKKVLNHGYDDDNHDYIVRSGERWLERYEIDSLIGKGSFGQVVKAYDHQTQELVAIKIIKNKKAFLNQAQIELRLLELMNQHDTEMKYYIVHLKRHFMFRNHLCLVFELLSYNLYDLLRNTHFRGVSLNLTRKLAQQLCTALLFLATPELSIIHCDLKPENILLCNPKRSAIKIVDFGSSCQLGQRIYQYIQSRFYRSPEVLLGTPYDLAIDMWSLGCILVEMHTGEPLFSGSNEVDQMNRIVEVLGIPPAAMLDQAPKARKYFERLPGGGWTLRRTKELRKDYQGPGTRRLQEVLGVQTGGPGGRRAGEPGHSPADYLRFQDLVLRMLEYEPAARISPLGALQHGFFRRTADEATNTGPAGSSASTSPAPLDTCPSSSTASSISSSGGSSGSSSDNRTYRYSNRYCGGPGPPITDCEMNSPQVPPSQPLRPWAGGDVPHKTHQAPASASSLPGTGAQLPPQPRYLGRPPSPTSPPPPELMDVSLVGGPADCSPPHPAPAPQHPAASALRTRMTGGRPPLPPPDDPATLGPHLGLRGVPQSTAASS
# [5] = biological target: Dual specificity tyrosine-phosphorylation-regulated kinase 1B (Homo sapiens) (UniProt Q9Y463); details: at 1 µM
# [6] = biological target: T1, Dual specificity tyrosine-phosphorylation-regulated kinase 2 (Homo sapiens) (UniProt Q92630); details: at 0.1 µM
# T1 sequence (whole entry): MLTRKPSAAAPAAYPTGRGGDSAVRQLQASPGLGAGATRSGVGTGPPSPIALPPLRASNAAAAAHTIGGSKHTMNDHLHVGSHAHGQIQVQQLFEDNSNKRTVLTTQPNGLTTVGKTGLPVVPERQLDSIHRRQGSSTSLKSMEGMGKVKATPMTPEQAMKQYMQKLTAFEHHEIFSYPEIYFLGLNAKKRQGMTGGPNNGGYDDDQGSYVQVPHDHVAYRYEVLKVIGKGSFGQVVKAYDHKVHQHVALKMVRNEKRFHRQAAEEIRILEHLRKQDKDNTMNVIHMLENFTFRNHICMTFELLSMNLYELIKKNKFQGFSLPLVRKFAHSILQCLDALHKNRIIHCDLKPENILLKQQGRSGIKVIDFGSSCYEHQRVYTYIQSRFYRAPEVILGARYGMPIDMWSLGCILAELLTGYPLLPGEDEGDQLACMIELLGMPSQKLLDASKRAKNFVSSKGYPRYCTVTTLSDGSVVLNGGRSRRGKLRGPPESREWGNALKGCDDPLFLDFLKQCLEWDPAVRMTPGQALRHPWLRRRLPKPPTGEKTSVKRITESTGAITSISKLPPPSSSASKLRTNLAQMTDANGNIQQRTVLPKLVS
# [7] = biological target: T1, Dual specificity tyrosine-phosphorylation-regulated kinase 2 (Homo sapiens); details: at 1 µM
# [8] = biological target: Glycogen synthase kinase-3 alpha (Homo sapiens) (UniProt P49840); details: at 0.1 µM
# Glycogen synthase kinase-3 alpha (Homo sapiens), sequence (P49840 2-483 limits assumed): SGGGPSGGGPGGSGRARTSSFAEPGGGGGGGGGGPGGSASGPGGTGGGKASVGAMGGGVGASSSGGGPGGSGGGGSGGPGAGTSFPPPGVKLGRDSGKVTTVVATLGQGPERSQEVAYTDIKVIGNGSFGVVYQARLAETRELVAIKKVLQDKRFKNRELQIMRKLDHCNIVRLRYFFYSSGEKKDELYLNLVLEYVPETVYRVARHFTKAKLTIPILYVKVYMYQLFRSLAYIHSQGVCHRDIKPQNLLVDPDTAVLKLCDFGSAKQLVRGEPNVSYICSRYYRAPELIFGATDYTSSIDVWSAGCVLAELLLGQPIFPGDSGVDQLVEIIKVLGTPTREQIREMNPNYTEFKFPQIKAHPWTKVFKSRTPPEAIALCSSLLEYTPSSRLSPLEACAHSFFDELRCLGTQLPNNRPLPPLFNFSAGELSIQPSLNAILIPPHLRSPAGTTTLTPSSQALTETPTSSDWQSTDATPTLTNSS
# [9] = biological target: Glycogen synthase kinase-3 alpha (Homo sapiens) (UniProt P49840); details: at 1 µM
# [10] = biological target: Glycogen synthase kinase-3 beta (Homo sapiens) (UniProt P49841); details: at 0.1 µM
# Glycogen synthase kinase-3 beta (Homo sapiens), sequence (P49841 whole entry, looked up): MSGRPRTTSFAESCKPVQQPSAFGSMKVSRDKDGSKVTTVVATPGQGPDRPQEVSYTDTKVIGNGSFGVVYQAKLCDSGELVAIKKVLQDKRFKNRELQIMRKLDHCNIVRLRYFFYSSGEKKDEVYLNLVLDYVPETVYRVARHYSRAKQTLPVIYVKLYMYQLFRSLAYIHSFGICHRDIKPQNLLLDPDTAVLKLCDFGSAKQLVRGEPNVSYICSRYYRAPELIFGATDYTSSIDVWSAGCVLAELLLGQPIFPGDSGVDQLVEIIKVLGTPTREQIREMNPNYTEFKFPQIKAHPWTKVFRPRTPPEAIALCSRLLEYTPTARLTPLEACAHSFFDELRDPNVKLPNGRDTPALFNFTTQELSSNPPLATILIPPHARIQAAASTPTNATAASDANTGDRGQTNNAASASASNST
# [11] = biological target: Glycogen synthase kinase-3 beta (Homo sapiens) (UniProt P49841); details: at 1 µM
# [12] = biological target: Homeodomain-interacting protein kinase 1 (Homo sapiens) (UniProt Q86Z02); details: at 0.1 µM
# Homeodomain-interacting protein kinase 1 (Homo sapiens), sequence (Q86Z02 whole entry, looked up): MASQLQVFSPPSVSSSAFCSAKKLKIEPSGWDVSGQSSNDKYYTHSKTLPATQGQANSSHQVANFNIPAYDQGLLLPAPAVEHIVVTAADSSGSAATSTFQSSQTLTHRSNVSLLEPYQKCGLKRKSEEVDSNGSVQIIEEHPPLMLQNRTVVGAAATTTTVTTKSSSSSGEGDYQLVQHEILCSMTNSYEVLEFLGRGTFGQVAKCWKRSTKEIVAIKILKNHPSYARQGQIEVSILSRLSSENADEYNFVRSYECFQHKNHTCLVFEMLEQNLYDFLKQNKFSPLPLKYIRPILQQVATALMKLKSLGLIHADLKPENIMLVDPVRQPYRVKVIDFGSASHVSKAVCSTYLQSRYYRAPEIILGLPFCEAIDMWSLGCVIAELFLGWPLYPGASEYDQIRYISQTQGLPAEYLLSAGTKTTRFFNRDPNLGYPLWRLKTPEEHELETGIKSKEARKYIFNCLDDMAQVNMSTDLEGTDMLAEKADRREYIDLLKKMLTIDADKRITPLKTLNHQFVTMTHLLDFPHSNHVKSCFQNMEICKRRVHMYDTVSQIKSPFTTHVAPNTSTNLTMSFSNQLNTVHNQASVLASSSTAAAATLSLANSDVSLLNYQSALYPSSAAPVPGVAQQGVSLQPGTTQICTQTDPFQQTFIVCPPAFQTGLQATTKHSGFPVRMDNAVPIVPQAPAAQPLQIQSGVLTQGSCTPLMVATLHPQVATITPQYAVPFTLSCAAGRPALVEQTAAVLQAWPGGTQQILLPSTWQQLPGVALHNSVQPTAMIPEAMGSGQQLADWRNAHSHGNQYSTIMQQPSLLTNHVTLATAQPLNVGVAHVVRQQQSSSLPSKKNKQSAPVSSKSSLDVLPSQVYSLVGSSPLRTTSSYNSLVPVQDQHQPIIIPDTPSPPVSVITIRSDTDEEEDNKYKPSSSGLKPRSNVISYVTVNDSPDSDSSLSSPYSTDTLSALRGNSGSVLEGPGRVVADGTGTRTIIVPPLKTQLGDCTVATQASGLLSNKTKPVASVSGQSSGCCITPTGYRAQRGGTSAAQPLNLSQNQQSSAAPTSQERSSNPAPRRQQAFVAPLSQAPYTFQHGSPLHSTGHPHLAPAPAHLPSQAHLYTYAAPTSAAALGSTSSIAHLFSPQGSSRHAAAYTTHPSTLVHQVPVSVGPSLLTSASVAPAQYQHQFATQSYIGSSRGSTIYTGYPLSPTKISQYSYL
# [13] = biological target: Homeodomain-interacting protein kinase 1 (Homo sapiens) (UniProt Q86Z02); details: at 1 µM
# [14] = biological target: T2, Homeodomain-interacting protein kinase 4 (Homo sapiens) (UniProt Q8NE63); details: at 0.1 µM
# T2 sequence (whole entry): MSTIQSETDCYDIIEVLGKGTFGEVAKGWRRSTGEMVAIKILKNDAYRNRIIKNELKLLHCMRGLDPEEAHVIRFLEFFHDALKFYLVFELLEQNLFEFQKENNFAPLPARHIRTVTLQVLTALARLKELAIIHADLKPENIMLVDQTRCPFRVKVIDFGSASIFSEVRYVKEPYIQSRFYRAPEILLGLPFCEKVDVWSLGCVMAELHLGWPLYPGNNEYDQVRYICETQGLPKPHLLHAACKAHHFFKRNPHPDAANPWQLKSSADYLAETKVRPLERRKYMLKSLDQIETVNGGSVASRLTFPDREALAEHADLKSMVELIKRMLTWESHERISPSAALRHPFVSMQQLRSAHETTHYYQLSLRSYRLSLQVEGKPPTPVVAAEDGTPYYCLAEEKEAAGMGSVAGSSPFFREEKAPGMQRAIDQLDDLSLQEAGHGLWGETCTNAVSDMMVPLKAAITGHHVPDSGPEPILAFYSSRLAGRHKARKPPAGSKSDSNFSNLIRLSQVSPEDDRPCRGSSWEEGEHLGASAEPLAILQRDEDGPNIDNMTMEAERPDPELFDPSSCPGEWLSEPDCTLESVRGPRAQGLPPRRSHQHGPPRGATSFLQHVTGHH
# [15] = biological target: T2, Homeodomain-interacting protein kinase 4 (Homo sapiens); details: at 1 µM
# [16] = biological target: Mitogen-activated protein kinase 9 (Homo sapiens) (UniProt P45984); details: at 0.1 µM
# Mitogen-activated protein kinase 9 (Homo sapiens), sequence (P45984 whole entry, looked up): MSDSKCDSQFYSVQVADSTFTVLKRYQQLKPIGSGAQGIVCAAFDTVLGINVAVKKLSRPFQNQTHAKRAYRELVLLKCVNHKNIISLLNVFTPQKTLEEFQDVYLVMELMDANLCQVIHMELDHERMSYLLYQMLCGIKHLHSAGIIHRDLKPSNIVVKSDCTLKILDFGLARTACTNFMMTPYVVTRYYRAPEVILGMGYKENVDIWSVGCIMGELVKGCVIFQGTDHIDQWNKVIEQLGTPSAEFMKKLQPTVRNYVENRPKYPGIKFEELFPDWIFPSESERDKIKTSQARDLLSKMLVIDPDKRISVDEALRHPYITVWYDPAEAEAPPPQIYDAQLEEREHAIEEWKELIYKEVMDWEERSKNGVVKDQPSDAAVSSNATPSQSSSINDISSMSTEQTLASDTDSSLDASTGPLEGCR
# [17] = biological target: Mitogen-activated protein kinase 9 (Homo sapiens) (UniProt P45984); details: at 1 µM
# [18] = biological target: Mitogen-activated protein kinase 1 (Homo sapiens) (UniProt P28482); details: at 0.1 µM
# Mitogen-activated protein kinase 1 (Homo sapiens), sequence (P28482 whole entry): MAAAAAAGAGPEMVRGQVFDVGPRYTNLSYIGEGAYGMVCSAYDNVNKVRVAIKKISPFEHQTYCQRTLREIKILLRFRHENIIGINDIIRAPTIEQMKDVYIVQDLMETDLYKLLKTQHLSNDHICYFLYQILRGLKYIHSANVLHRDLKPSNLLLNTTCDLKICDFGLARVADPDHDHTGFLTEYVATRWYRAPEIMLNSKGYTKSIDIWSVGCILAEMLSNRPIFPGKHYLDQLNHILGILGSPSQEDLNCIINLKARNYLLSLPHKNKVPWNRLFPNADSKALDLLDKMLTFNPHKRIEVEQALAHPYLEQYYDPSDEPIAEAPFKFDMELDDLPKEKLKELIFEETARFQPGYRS
# [19] = biological target: Mitogen-activated protein kinase 1 (Homo sapiens) (UniProt P28482); details: at 1 µM
# [20] = biological target: Mitogen-activated protein kinase 3 (Homo sapiens) (UniProt P27361); details: at 0.1 µM;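 also: each value is a mean inhibition figure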
# Mitogen-activated protein kinase 3 (Homo sapiens), sequence (P27361 whole entry): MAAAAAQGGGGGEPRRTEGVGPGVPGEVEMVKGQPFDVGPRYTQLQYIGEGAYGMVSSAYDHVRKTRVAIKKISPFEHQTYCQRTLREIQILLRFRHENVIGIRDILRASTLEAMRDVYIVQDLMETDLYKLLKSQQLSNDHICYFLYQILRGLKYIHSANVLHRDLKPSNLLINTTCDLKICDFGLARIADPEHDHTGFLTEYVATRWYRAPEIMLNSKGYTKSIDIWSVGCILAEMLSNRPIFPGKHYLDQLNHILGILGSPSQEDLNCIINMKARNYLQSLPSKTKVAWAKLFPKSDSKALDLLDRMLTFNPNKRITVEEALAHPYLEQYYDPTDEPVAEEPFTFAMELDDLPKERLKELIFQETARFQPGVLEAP
# Dual specificity protein kinase CLK3 (Homo sapiens), sequence (P49761 whole entry, looked up): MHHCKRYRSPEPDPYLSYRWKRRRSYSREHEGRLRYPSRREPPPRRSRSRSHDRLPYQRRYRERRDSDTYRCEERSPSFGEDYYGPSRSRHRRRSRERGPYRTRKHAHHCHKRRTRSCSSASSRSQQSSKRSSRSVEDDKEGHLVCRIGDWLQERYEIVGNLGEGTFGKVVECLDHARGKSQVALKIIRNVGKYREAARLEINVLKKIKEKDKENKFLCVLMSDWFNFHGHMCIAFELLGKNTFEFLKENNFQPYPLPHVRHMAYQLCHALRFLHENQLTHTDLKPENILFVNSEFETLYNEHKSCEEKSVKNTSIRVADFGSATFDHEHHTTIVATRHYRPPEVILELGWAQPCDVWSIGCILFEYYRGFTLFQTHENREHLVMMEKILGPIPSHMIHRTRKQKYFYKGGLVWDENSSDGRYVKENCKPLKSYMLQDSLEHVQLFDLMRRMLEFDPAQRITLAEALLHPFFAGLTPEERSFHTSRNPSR
Structure (SMILES),inhibition [1] [%],inhibition [2] [%],inhibition [3] [%],inhibition [4] [%],inhibition [5] [%],inhibition [6] [%],inhibition [7] [%],inhibition [8] [%],inhibition [9] [%],inhibition [10] [%],inhibition [11] [%],inhibition [12] [%],inhibition [13] [%],inhibition [14] [%],inhibition [15] [%],inhibition [16] [%],inhibition [17] [%],inhibition [18] [%],inhibition [19] [%],inhibition [20] [%]
Cc1ccc(C(=O)NC2CCCCC2)cc1-c1ccc(C(=O)NCC2CC2)cc1,1.19,0.7,-0.59,0.96,0.46,1.77,1.81,1.78,1.84,1.78,0.33,-0.44,1.1,1.23,3.16,5.74,6.33,3.78,4.11,2.55
Cn1cc(C=C2C(=O)Nc3cccnc32)c2ccccc21,-1.26,2.68,10.6,0.78,4.49,2.52,4.08,4.33,12.2,3.54,8.9,-0.99,13.8,1.64,15.2,3.04,6.24,2.02,2.73,2.22
COc1ccc2cc(-c3c(-c4ccncc4)nc(-c4ccc([S+](C)[O-])cc4)n3C)ccc2c1 (stereo unspecified),0.67,0.49,3.52,-0.23,0.37,3.31,1.71,4.07,11.5,2.47,9.29,-1.81,1.99,0.14,-0.51,1.55,4.27,1.94,2.54,4.68
NS(=O)(=O)c1ccc(N/N=C2\C(=O)Nc3ccc(C(=O)NCCc4c[nH]cn4)cc32)cc1,24.2,6.64,30.6,5.35,31.5,6.85,33.4,50.7,86.8,51,86.6,9.13,48.9,3.77,20.2,3.56,9.28,1.92,17.6,5.33
Cc1cc(O)cc(C)c1/C=C/c1cncc(-c2nn[nH]n2)c1,-1.62,1.17,2.98,-1.94,-1.27,2.24,3.95,-2.04,3.03,-2.15,2.36,-4.42,-1.96,1.12,3.32,7.47,9.2,4.59,5.51,4.38
CC1=C(C(=O)Nc2ccc3[nH]ncc3c2)C(c2ccc(F)cc2)NC(=O)N1 (stereo unspecified),1.47,1.78,1.58,-0.22,3.29,0.94,2.08,-0.66,-0.33,-0.1,1.6,-0.95,-0.69,-0.2,-0.66,1.75,0.78,1.62,4.83,2.23
COC(=O)Nc1nc2cc(Oc3ccc(NC(=O)Nc4cccc(C(=O)O)c4)cc3)ccc2[nH]1,0.74,-4.02,-1.76,-3.44,-1.48,0.41,-0.17,-2.54,1.82,-2.48,2.13,-2.08,0.32,0.29,3.06,-0.11,-0.13,0.56,0.1,0.92
CS(=O)(=O)CCNCc1ccc(-c2ccc3ncnc(Nc4ccc(OCc5cccc(F)c5)c(C(F)(F)F)c4)c3c2)o1,0.98,2.19,1.7,-1.48,-1.44,2.83,3.42,1.48,0.2,0.25,-0.18,-1.8,-2.73,-1.19,-0.51,5.87,4.78,5.04,5.42,2.83
CCn1c(-c2nonc2N)nc2c(C#CC(C)(C)O)nc(OC[C@@H](N)c3ccccc3)cc21,0.8,-0.38,5.33,1.06,4.19,-1.52,-0.54,37.4,78.5,32.1,76,1.19,13.3,1.04,8.34,-0.01,-0.83,-1.1,3.38,-3.17
CS(=O)(=O)CCNCc1ccc(-c2ccc3ncnc(Nc4ccc(OCc5ccccc5)c(Cl)c4)c3c2)o1,-0.47,2.24,1.73,1.31,2.67,-0.23,1.41,1.58,4.24,2.15,3.95,-2.41,2.91,4.33,7.49,-0.54,1.16,2.06,1.18,1.84
CC(C)=Cc1cccc2c1/C(=N/Nc1ccc(S(N)(=O)=O)cc1)C(=O)N2,1.83,-1.42,2.34,0.57,5.61,0.58,2.29,13.8,53.5,7.42,44,2.49,10.8,1.38,6.2,-0.73,6.66,-0.23,0.78,0.6
O=C1NC(=O)C(c2ccccc2Cl)=C1Nc1cccc(O)c1,21.8,8.06,38.5,2.78,15.2,3.09,2.96,,,,,1.81,7.57,0.96,3.38,2.21,2.41,2.64,2.43,2.98
Cc1cccc(-c2n[nH]cc2-c2ccc3ncccc3n2)n1,-3.14,1.27,6.72,-0.18,4.09,0.1,4.03,0.39,1.15,-0.14,0.05,-0.8,6.4,-0.32,0.37,1.26,-0.31,0.39,1.2,3.13
